Compound activity from PubChem BioAssay.
m5-HT2A agonist: agonists of mouse serotonin 5-HT2A receptor (HTR2A); P35363; CHO-K1 mHTR2A beta-arrestin complementation, luminescence; percent of 30 µM serotonin response; activation, % at 7.6 µM; 360,000 tested, 0.66% active; AID 624169;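 active means activation above a run cutoff, the mean activation of all tested compounds plus 3 SD, cut at about 14% in these data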
B2AR ag: agonists of human beta-2 adrenergic receptor inducing internalization | 340,000 tested, 0.43% active | response, % (test concentration not listed) | P07550 | Am2.2-beta2AR cells, FAP receptor internalization, flow cytometry;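 active means response above a set limit, near 3 SD of response in nonfluorescent compounds, cut at about 42% in these data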
NTR1 ag: activates human neurotensin receptor 1. P30989. activation, % at 20 µM. 330,000 tested, 0.17% active. NTR1-U2OS beta-arrestin-GFP spot imaging, agonist mode;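 active means activation at or above 40% of the spot to cytoplasm intensity ratio, with at least 20 cells analyzed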
Exocytosis inh: lytic granule exocytosis inhibition | TALL-104 LAMP-1 surface exposure, flow cytometry; cells stimulated with thapsigargin and PMA | inhibition, % at 10 µM | 360,000 tested, 0.66% active | AID 651702;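 active means inhibition above about 55%, limit read from the data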
ABHD5-PLIN5 inh: ABHD5-PLIN5 protein interaction inhibition | Q00G26+Q8WTS1 | Split G. princeps luciferase complementation, luminescence, 4 h | inhibition, % at 4 µM | 360,000 tested, 0.78% active | AID 602281;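 active means inhibition above the mean inhibition across every tested compound plus 3 SD, cut at about 22% in these data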
Target sequence (Q00G26 whole entry, looked up): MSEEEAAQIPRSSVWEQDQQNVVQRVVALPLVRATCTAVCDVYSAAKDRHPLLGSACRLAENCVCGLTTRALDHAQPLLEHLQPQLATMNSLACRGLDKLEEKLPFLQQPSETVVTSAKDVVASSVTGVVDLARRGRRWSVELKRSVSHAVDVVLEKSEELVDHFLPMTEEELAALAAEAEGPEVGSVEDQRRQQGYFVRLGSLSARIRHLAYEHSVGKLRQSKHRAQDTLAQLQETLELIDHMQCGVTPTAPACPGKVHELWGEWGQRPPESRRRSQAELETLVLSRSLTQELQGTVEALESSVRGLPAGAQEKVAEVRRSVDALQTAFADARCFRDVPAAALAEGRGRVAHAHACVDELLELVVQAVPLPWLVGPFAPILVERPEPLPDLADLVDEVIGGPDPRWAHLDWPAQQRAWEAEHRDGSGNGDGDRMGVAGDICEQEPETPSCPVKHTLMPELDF
Target sequence (Q8WTS1 whole entry, looked up): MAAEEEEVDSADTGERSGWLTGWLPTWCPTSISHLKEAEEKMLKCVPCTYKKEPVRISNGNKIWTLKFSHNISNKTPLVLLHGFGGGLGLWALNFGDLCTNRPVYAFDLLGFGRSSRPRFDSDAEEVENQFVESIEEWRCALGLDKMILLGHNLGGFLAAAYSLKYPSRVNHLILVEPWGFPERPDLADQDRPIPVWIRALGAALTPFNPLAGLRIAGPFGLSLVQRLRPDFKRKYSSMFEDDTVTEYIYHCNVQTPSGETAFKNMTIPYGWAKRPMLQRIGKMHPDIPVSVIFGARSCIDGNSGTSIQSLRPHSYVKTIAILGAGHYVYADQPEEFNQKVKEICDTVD
MOR ag counter: activates human mu opioid receptor in HTR2A counterscreen | activation, % at 9.3 µM | 2,300 tested, 5.3% active | U2OS OPRM1 beta-arrestin PathHunter, luminescence; DMSO 0%, DAMGO 9.3 µM 100% | shares compounds with m5-HT2A agonist;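 active means mean activation above the mean of DMSO-only wells plus 3 SD, cut at about 0.5% in these data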
m5-HT2A ag conf: mouse HTR2A agonism confirmed; shares compounds with m5-HT2A agonist; CHO-K1 PathHunter beta-arrestin recruitment, luminescence; DMSO 0%, 30 µM serotonin 100%; activation, % at 7.6 µM; 2,300 tested, 19% active;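 active means mean activation across triplicates above the hit threshold derived in the original primary screen, cut at about 15% in these data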
Hits are given with their value. An excerpt weighted towards active compounds, which were near 2.3% of everything screened.

For Cc1nc(NC(=O)c2ccco2)sc1C(=O)O the results were m5-HT2A agonist 19, B2AR ag inactive, Exocytosis inh inactive, ABHD5-PLIN5 inh inactive, MOR ag counter inactive and m5-HT2A ag conf inactive.
For COc1ccc(N2C(=O)CSC2c2ccc([N+](=O)[O-])cc2)cc1 (configuration not stated) the results were m5-HT2A agonist inactive, B2AR ag inactive, NTR1 ag inactive, Exocytosis inh inactive and ABHD5-PLIN5 inh inactive.
Screening Cc1ccc(C(=O)Nc2ccccc2[N+](=O)[O-])cc1S(=O)(=O)N1CCOCC1 returned m5-HT2A agonist inactive, B2AR ag inactive, NTR1 ag inactive, Exocytosis inh inactive and ABHD5-PLIN5 inh inactive.
Screening O=C(NCc1ccc(F)cc1F)[C@@H]1CCCN1C(=O)[C@@H]1CCCN1C(=O)c1cccc2ccccc12 returned m5-HT2A agonist inactive, Exocytosis inh inactive and ABHD5-PLIN5 inh inactive.
`Cc1ccc2nc(N(CCCN(C)C)C(=O)c3ccco3)sc2c1` gave m5-HT2A agonist inactive, B2AR ag inactive, NTR1 ag inactive, Exocytosis inh inactive and ABHD5-PLIN5 inh inactive.
Screening CCCCc1c(C)nn(-c2nnc3c4ccccc4n(CC)c3n2)c1C returned m5-HT2A agonist 14.6, B2AR ag inactive, NTR1 ag inactive, Exocytosis inh inactive, ABHD5-PLIN5 inh inactive, MOR ag counter inactive and m5-HT2A ag conf inactive.
For O=C(Nc1ccc(-c2csc(-c3ccccc3)n2)cc1)c1ccccc1Cl the results were m5-HT2A agonist inactive, B2AR ag inactive, NTR1 ag inactive, Exocytosis inh inactive and ABHD5-PLIN5 inh inactive.
O=C(c1cc(S(=O)(=O)N2CCOCC2)ccc1F)N(CCc1ccccc1)Cc1ccccc1 was read as m5-HT2A agonist inactive, B2AR ag inactive, NTR1 ag inactive, Exocytosis inh inactive and ABHD5-PLIN5 inh inactive.
Screening CCOP(=O)(OCC)C(Nc1ccc(OC)cc1)c1ccco1 (configuration not stated) returned m5-HT2A agonist 19, B2AR ag inactive, NTR1 ag inactive, Exocytosis inh inactive, ABHD5-PLIN5 inh inactive, MOR ag counter inactive and m5-HT2A ag conf inactive.
For CN(C)c1ccc(C(C(=O)NCc2ccccc2)N(Cc2cccnc2)C(=O)c2snc(C(N)=O)c2N)cc1 (configuration not stated) the results were m5-HT2A agonist 19, B2AR ag inactive, NTR1 ag inactive, Exocytosis inh inactive, ABHD5-PLIN5 inh inactive, MOR ag counter inactive and m5-HT2A ag conf inactive.
For COc1cc(CN2CCN(c3ccccc3F)CC2)cc(OC)c1O the results were m5-HT2A agonist 16, B2AR ag inactive, NTR1 ag inactive, Exocytosis inh inactive, ABHD5-PLIN5 inh inactive, MOR ag counter inactive and m5-HT2A ag conf 30.
Screening Cc1ccc(N(Cc2ccccc2)C(=O)CSC(C)C(=O)Nc2cc(C)on2)cc1 (configuration not stated) returned m5-HT2A agonist inactive, Exocytosis inh inactive and ABHD5-PLIN5 inh inactive.
`O=C(Nc1ccccn1)[C@@H]1CCC(=O)N1C(=O)OCc1ccccc1` gave m5-HT2A agonist 17.8, B2AR ag inactive, NTR1 ag inactive, Exocytosis inh inactive, ABHD5-PLIN5 inh inactive, MOR ag counter inactive and m5-HT2A ag conf inactive.
N#Cc1ccc(OCC(=O)N2CCCC2=O)cc1 was read as m5-HT2A agonist 15, B2AR ag inactive, NTR1 ag inactive, Exocytosis inh inactive, ABHD5-PLIN5 inh inactive, MOR ag counter 0.7 and m5-HT2A ag conf inactive.
For Cc1csc2c(N3CCN(C(=O)NC(C)(C)C)CC3)ncnc12 the results were m5-HT2A agonist 41.1, B2AR ag inactive, NTR1 ag inactive, Exocytosis inh inactive, ABHD5-PLIN5 inh inactive, MOR ag counter inactive and m5-HT2A ag conf inactive.
For COC(=O)[C@H]1C[C@@]2(O)CN(S(=O)(=O)c3ccc(C)cc3)C[C@@]2(OC(=O)NCc2ccc(OC)c(OC)c2)C[C@H]1C(=O)OC the results were m5-HT2A agonist inactive, Exocytosis inh inactive and ABHD5-PLIN5 inh inactive.
`CCc1cc2ccc(C)cc2nc1SCC(=O)c1ccc(NC(C)=O)cc1` gave m5-HT2A agonist inactive, B2AR ag inactive, NTR1 ag inactive, Exocytosis inh inactive and ABHD5-PLIN5 inh inactive.
Nc1nc(F)nc2c1ncn2[C@@H]1O[C@H](CO)[C@@H](O)[C@H]1O was read as m5-HT2A agonist 20, B2AR ag inactive, NTR1 ag inactive, Exocytosis inh inactive, ABHD5-PLIN5 inh inactive, MOR ag counter 0.9 and m5-HT2A ag conf inactive.
For COc1ccc2oc(C(=O)N3CCN(C(=O)c4ccco4)CC3)c(C)c2c1 the results were m5-HT2A agonist 14, B2AR ag inactive, NTR1 ag inactive, Exocytosis inh inactive, ABHD5-PLIN5 inh inactive, MOR ag counter inactive and m5-HT2A ag conf inactive.
Screening O=c1cc(C(F)(F)F)[nH]c2ccc(C(F)(F)F)cc12 returned m5-HT2A agonist 26, B2AR ag inactive, NTR1 ag inactive, Exocytosis inh inactive, ABHD5-PLIN5 inh inactive, MOR ag counter inactive and m5-HT2A ag conf inactive.
For CCOC(=O)C1(CCCc2ccccc2)CCN(Cc2ccn[nH]2)CC1 the results were m5-HT2A agonist 15, B2AR ag inactive, NTR1 ag inactive, Exocytosis inh inactive, ABHD5-PLIN5 inh inactive, MOR ag counter inactive and m5-HT2A ag conf inactive.
`COc1cc(OC)c2c(-c3ccccc3)cc(=O)oc2c1C(CCN1CCN(c2ccccc2)CC1)c1ccc(N(C)C)cc1` (configuration not stated) gave m5-HT2A agonist 17, B2AR ag inactive, NTR1 ag inactive, Exocytosis inh inactive, ABHD5-PLIN5 inh inactive, MOR ag counter inactive and m5-HT2A ag conf 22.
O=C1CCC/C(=N/Nc2ccc(Cl)cc2)C1 was read as m5-HT2A agonist inactive, B2AR ag inactive, NTR1 ag inactive, Exocytosis inh inactive and ABHD5-PLIN5 inh inactive.
Screening CCCCn1c(N)c(N(CCOC)C(=O)c2cc(S(=O)(=O)N3CCOCC3)ccc2Cl)c(=O)[nH]c1=O returned m5-HT2A agonist inactive, B2AR ag inactive, Exocytosis inh inactive and ABHD5-PLIN5 inh inactive.
Screening CC(C)C[C@H]1CNC(=O)C(=O)N1C[C@@H]1CCCN1C[C@H](CC(C)C)N1C[C@H](Cc2ccccc2)N(CCc2ccccc2)C(=O)C1=O returned m5-HT2A agonist inactive, Exocytosis inh inactive and ABHD5-PLIN5 inh inactive.
Screening Cc1ccc(NC(=O)Cn2c(=O)n(Cc3ccco3)c(=O)c3ccccc32)c(C)c1 returned m5-HT2A agonist inactive, B2AR ag inactive, NTR1 ag inactive, Exocytosis inh inactive and ABHD5-PLIN5 inh inactive.
`COc1ccc(/C=N/NC(=O)CCc2nc3ccccc3[nH]2)cc1` gave m5-HT2A agonist 16, B2AR ag inactive, NTR1 ag inactive, Exocytosis inh inactive, ABHD5-PLIN5 inh inactive, MOR ag counter inactive and m5-HT2A ag conf inactive.
